IL-1B inflam inh: qHTS for Inhibitors of Inflammasome Signaling: IL-1-beta AlphaLISA Primary Screen; activity change, % at 57.5 µM; 360,000 tested, 4.7% active; AID 743279, 2014; THP-1 LPS/ATP IL-1B secretion, AlphaLISA, 16 h; hits give low values; in the data active = activity change below about -50%; inconclusive = mostly about -30% to -49%; note: % is set by controls: 0 for no effect and ±100 for the full control effect
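Secreted IL-1B measured by AlphaLISA bead assay after 16 h compound exposure of THP-1 cells; compounds (final up to 57.5 uM) added 1 h before LPS (250 ng/mL) and ATP (1.25 mM) stimulation; lower signal means less secretion.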
ATXN2 expr inh: Primary qHTS for Inhibitors of ATXN expression; HEK-293 ATXN2-luciferase reporter, luminescence, 24 h; Potency, µM (top dose mostly 57 µM), for inactives: at the top dose activity change, negative = inhibition, actives largely listed as inhibitors; 360,000 tested, 0.72% active; AID 1745845, 2022; note: potency is the fitted concentration of half-maximal effect; % is set by controls: 0 for no effect and ±100 for the full control effect; nearly all actives have a fitted effect of over 55% in size
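qHTS (up to 57 uM final) was run with 24 h compound exposure of reporter cells at 37 °C. Each well was multiplexed: SteadyGlo luminescence measured ATXN2-luciferase expression after a fluorogenic Gly-Phe-AFC viability readout (25 uM final).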
HepG2 viability: qHTS for Inhibitors of TGF-b: Cytotox Counterscreen; 410,000 tested, 0.76% active; HepG2 CAGA-GFP viability, ATP luminescence, 18 h; Potency, µM (series often up to 46.1 µM), inactives show at the highest dose activity change, negative = cytotoxicity, hits mostly cytotoxic; note: potency is the fitted concentration of half-maximal effect
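HepG2 CAGA-GFP cells (1000/well, DMEM with 1% FBS) received compound, then TGF-beta at 500 pg/mL final, and were incubated 18 hours at 37 degrees C. Viability was read by CellTiter-Glo luminescence. Media-only wells were set as complete cell-killing and DMSO as no toxicity.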
TGFb SMAD3 inh: qHTS for Inhibitors of TGF-b; HepG2 CAGA-GFP TGF-b/SMAD3 reporter, GFP fluorescence, 18 h; TGF-beta stimulated, 500 pg/mL final; Potency, µM (titrated, usually from 46.1 µM), for the others: at the top dose activity, negative = inhibition, usual class: inhibitors; 410,000 tested, 1.2% active; AID 588855, 2011; note: potency is the fitted concentration of half-maximal effect; % is set by controls: 0 for no effect and ±100 for the full control effect; nearly all actives have a fitted effect of over 65% in size
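HEPG2 CAGA-GFP cells (1000/well, DMEM with 1% FBS) were pre-incubated 2 h at 37 degrees C, given compound by pin tool, then stimulated with TGF-beta at 500 pg/mL final for 18 h before per-cell GFP fluorescence imaging.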
ATXN viability: Viability Counterscreen for Primary qHTS for Inhibitors of ATXN expression; S2 cells (HEK-293 line with an ATXN2-luciferase reporter) viability, CellTiter-Fluor protease fluorescence, 24 h; Potency, µM (highest dose often 56.7 µM), hits mostly cytotoxic; 400,000 tested, 0.49% active; note: potency is the fitted concentration of half-maximal effect; nearly all actives have a fitted effect of over 40% in size
The depositor's hits bear a star; i = inactive; ? = inconclusive; . = not tested or not shown; [ ] = dose if it differs, or a comment. Shown are actives, neighbours in structure and some others; about 5.7% of the full set was active somewhere. Unless noted, calls come from the whole dose curve; as a rule, active = well fitted curve in the direction sought with a large enough effect; inconclusive = small, poorly fitted or top-dose-only effect, or another doubt; inactive = no such curve, though single readings can be large; an effect the other way counts as inactive or inconclusive.

SMILES	IL-1B inflam inh	ATXN2 expr inh	HepG2 viability	TGFb SMAD3 inh	ATXN viability
Cc1ccc(C(=O)COC(=O)c2cnccn2)cc1[N+](=O)[O-]	-4	-24%	2%	5%	i
CC1CCN(CCCn2c(SCC(=O)Nc3ccccc3Cl)nc3ccccc3c2=O)CC1	-72*	?	-68%	0%	?
C(=C\c1ccnc2ccccc12)/c1ccc(N2CCOCC2)cc1	.	.	-6%	-22%	.
Cc1cccc(CN2C(=O)c3ccccc3Sc3ccc(C(=O)NCc4cccs4)cc32)c1	.	.	-16%	-8%	.
CCN(CC)S(=O)(=O)c1cccc(C(=O)N/N=C/c2ccccc2OCC(=O)O)c1	7	1%	-5%	-7%	i
Cc1cccc(C(=O)Nc2ccc3nc(SCC(=O)N4CCCC4)sc3c2)c1	.	.	-34%	0%	.
Cc1onc(C(=O)N2CCN(C(c3ccccc3)c3ccccc3)CC2)c1[N+](=O)[O-]	-99*	-9%	-26%	-19%	i
CCOc1ccc(N2C(=O)S/C(=C\c3ccc(O)c(OCC)c3)C2=O)cc1	-53*	-2%	-15%	0%	i
CCCNC(=O)c1ccc2c(c1)N=C(C)c1c(C)ccc(C)c1S2	.	-7%	-22%	?	?
CCOC(=O)/C(=C\c1cn(C)c2ccccc12)[N+](=O)[O-]	-85*	-22%	-19%	-31%	?
COc1ccc(C2=C(C(C)=O)Sc3nnc(-c4ccc(Cl)cc4)n3N2C(C)=O)cc1OC	.	.	0%	2%	.
OCCNc1ncnc2c1ncn2[C@H]1CN(Cc2ccncc2)C[C@@H](CO)O1	-89*	6%	-3%	17%	i
Cc1ccc(C(=O)N/N=C/c2ccc(-c3ccc(Br)cc3[N+](=O)[O-])o2)o1	-85*	6%	-29%	-5%	.
N#C/C(=C\c1ccc(C(=O)O)cc1)c1ccccn1	0	6%	-17%	?	i
CC(C)(C)C(=O)CSc1nc2ccsc2c(=O)n1Cc1ccccc1Cl	.	.	-10%	-1%	.
NC(=O)C1CCN(C2=C(NS(=O)(=O)c3ccc(Cl)cc3)C(=O)c3ccccc3C2=O)CC1	-8	.	-110%	11µM*	?
c1ccc(-c2nnc(NC3=NCCC3)o2)cc1	28	?	-17%	-5%	i
O=[N+]([O-])c1c(NCCCO)cc(Sc2ccc(Cl)cc2)c2nonc12	-106*	?	-22%	5%	32µM*
O=C(Nc1cccc(F)c1)c1cccnc1NCCc1ccccc1	-60*	-8%	3%	?	i
Cc1ccc(C(=O)Nc2cnc3ccccc3c2)cc1	-22	2.2µM*	-29%	-30%	i
CCN(CC)CCC(c1ccc2c(c1)OCO2)c1c(OC)cc(OC)c2c(C)cc(=O)oc12 (stereo unspecified)	.	.	-14%	-8%	.
O=C(NCC(c1ccco1)S(=O)(=O)c1ccc(Cl)cc1)c1ccccc1F (stereo unspecified)	.	12%	-1%	-17%	i
OC1CCN(c2c3c(nc4cc(-c5cccc(F)c5)nn24)CCCC3)CC1	-100*	22%	-21%	-17%	i
CNc1ccc(C(=O)Oc2cc(O/N=[N+](\[O-])N(C)C)c([N+](=O)[O-])cc2[N+](=O)[O-])cc1	.	.	-1%	-11%	.
COc1ccc(-c2cc(=O)[nH]c3ccccc23)cc1	-52*	5%	-8%	-24%	i
COc1ccc2cc(C#CC3=CC(=O)C[C@H](c4ccc(F)cc4)C3)ccc2c1	-76*	?	-39%	-25%	?
CSc1ccc(/C=C2\C=Cc3cc([N+](=O)[O-])ccc32)cc1	.	.	-3%	3%	.
OC[C@H]1O[C@@H](n2cnc3c2NC=NC[C@@H]3O)C[C@H]1O	.	-8%	.	.	.
Cc1ccc(Cl)cc1NS(=O)(=O)c1ccccc1	18	-16%	-18%	-3%	i
CC(C)CN(C(=O)COC(=O)c1c2c(nc3ccccc13)CCC2)c1c(N)n(Cc2ccccc2)c(=O)[nH]c1=O	-51*	-1%	-17%	?	?
